Molecules are shown by their SMILES. This is part of a sample that, as a whole, favours compounds with a hit. Of some 83,000 tested, about 20% had one in any assay.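 The test compound was applied at a single concentration to cells in 96-well plates for 48 hours, and percent growth was recorded.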 Unmarked numbers belong to inactive results. The source made the active and inactive calls. The calls were made as follows: active = growth percent below 10; inactive = the rest.

Common to all, as to test: NCI-60 one-dose screen, 48 h (100 = growth as untreated, 0 = no growth, -100 = all killed)
The test system of one assay is HCT-15 colon. Conditions: 10 µM unless noted.
For another assay, the system named is HT29 colon. Conditions: 10 µM unless noted.
Another assay concerns SNB-75 CNS. To be noted: 10 µM unless noted.
For a further assay, the system named is SNB-19 CNS. To be noted: 10 µM unless noted.
The next assay deals with U251 CNS. Conditions: 10 µM unless noted.
In the next assay the test system is PC-3 prostate. Conditions: 10 µM unless noted.
Another assay deals with SK-MEL-5 melanoma. To be noted: 10 µM unless noted.
A further assay deals with UACC-62 melanoma. To be noted: 10 µM unless noted.
The next assay has as its system LOX IMVI melanoma. To be noted: 10 µM unless noted.
The next assay relates to SK-MEL-28 melanoma. To be noted: 10 µM unless noted.
The test system of the next assay is SK-MEL-2 melanoma. To be noted: 10 µM.
Another assay relates to EKVX NSCLC. To be noted: 10 µM unless noted.
Another assay has as its system SN12C renal. To be noted: 10 µM unless noted.
A further assay relates to UO-31 renal. To be noted: 10 µM unless noted.
The subject of another assay is TK-10 renal. Conditions: 10 µM unless noted.
In a further assay the test system is ACHN renal. To be noted: 10 µM unless noted.
The test system of a further assay is A498 renal. To be noted: 10 µM unless noted.
The next assay deals with CCRF-CEM leukemia. Conditions: 10 µM unless noted.
The next assay concerns MOLT-4 leukemia. To be noted: 10 µM unless noted.
The subject of the next assay is CAKI-1 renal. To be noted: 10 µM unless noted.

Turning to `c1ccc2c(c1)CCN(NCCN1CCCC1)C2`, the growth in the assay with HCT-15 colon is 105%; in the assay on HT29 colon it was 101%; in the assay with SNB-75 CNS, 70.9%; in the assay on SNB-19 CNS it was 107%; in the assay on U251 CNS, 94.3%; with PC-3 prostate, 64.6%. In addition, the growth in the assay on SK-MEL-5 melanoma is 104%; in the assay with UACC-62 melanoma it was 98.6%; with LOX IMVI melanoma, 90.1%; with SK-MEL-28 melanoma, 109%; in the assay with SK-MEL-2 melanoma it was 91.5%; with EKVX NSCLC, 86.4%. The growth in the assay with SN12C renal was 94.8%; with UO-31 renal, 75%; in the assay on TK-10 renal, 96.6%; in the assay on ACHN renal it was 89%; in the assay with A498 renal it was 87.7%; with CCRF-CEM leukemia it was 79.3%. Also, in the assay with MOLT-4 leukemia, the growth was 99.4%.
As for `CCN1CCN(c2cc(C)nc(N(CCCNc3ccnc4cc(Cl)ccc34)Cc3ccc4c(c3)OCO4)n2)CC1`, the growth was 1.33% (active) in the assay on HCT-15 colon; -12.2% (active) in the assay on HT29 colon; -15% (active) in the assay on SNB-75 CNS; 16.3% with SNB-19 CNS; -45.4% (active) in the assay with U251 CNS; 15.8% with PC-3 prostate. Further, the growth with SK-MEL-5 melanoma was -95.7% (active); with UACC-62 melanoma, -47.8% (active); in the assay with LOX IMVI melanoma, -75% (active); with SK-MEL-28 melanoma, -73.6% (active); in the assay with SK-MEL-2 melanoma, -67.9% (active); with EKVX NSCLC it was 42.3%. In addition, the growth was 34.6% in the assay on SN12C renal; -81.9% (active) in the assay with UO-31 renal; -58.2% (active) with TK-10 renal; -0.628% (active) in the assay on ACHN renal; 27.8% in the assay with A498 renal; -18.1% (active) with CCRF-CEM leukemia. In the assay with MOLT-4 leukemia, the growth was -15.9% (active).
Turning to `COc1ccc(C2CC(=O)c3c(O)c(OC)c(OC)c(OC)c3O2)cc1O` (configuration not stated), the growth in the assay on HCT-15 colon was 9.19% (active); with HT29 colon, 101%; in the assay with SNB-75 CNS, 39.9%; in the assay with SNB-19 CNS, 36.9%; with U251 CNS, 25.7%; in the assay with PC-3 prostate, 31.2%. Moreover, the growth is 18.9% in the assay on SK-MEL-5 melanoma; 35.2% with UACC-62 melanoma; 40.9% in the assay with LOX IMVI melanoma; 52.9% in the assay on SK-MEL-28 melanoma; 48.8% with SK-MEL-2 melanoma; 50.4% in the assay on EKVX NSCLC. Moreover, the growth in the assay with SN12C renal was 45.4%; in the assay on UO-31 renal, 51.6%; in the assay with TK-10 renal, 70.6%; in the assay on ACHN renal, 40.4%; in the assay on CAKI-1 renal, 38.9%; with CCRF-CEM leukemia it was 24.2%. In the assay on MOLT-4 leukemia, the growth was 22%.
Take `COC(=O)CCCNc1c(-c2c(O)c(O)cc3c(O)c(-c4c(C)cc5c(-c6nc7ccccn7c6NCCCC(=O)OC)c(O)c(O)cc5c4O)c(C)cc23)nc2ccccn12`: the growth in the assay on HCT-15 colon is 76.9%; with HT29 colon, 48.8%; in the assay on SNB-75 CNS, 19.9%; with SNB-19 CNS, 21.4%; in the assay on U251 CNS it was 14%; in the assay on PC-3 prostate, 52.7%. Besides, the growth with SK-MEL-5 melanoma was 76.2%; in the assay on UACC-62 melanoma it was 41.4%; in the assay on LOX IMVI melanoma it was 18%; in the assay on SK-MEL-28 melanoma, 39.7%; in the assay with SK-MEL-2 melanoma it was 60.1%; in the assay on EKVX NSCLC it was 61.8%. Also, the growth in the assay on SN12C renal was 21.7%; with UO-31 renal, 57.8%; in the assay on TK-10 renal, 64.4%; in the assay with ACHN renal, 78.7%; in the assay on A498 renal it was 32.1%; with CCRF-CEM leukemia, 27.4%. Further, the growth with MOLT-4 leukemia was 15.7%.
`CC(C)(C)C(=O)OCOP(=O)(OCOC(=O)C(C)(C)C)C1CCCN(OC(=O)c2ccccc2)C1=O` (configuration not stated): the growth in the assay with HCT-15 colon was 28.6%; with HT29 colon, 5.75% (active); with SNB-75 CNS, 73.1%; in the assay on SNB-19 CNS, 14%; in the assay on U251 CNS it was 6.63% (active); in the assay with PC-3 prostate, 49.7%. The growth in the assay with SK-MEL-5 melanoma was -28% (active); with UACC-62 melanoma, 4.95% (active); in the assay with LOX IMVI melanoma it was 40.1%; in the assay on SK-MEL-28 melanoma it was -11.1% (active); in the assay on SK-MEL-2 melanoma it was 51%; with EKVX NSCLC, 21.4%. Besides, the growth with SN12C renal is 4.97% (active); with UO-31 renal, 11.5%; in the assay on TK-10 renal it was 11.7%; in the assay with ACHN renal, 15.7%; with A498 renal, 10.9%; with CCRF-CEM leukemia, 4.03% (active). Further, the growth in the assay on MOLT-4 leukemia is 7.12% (active).
On to `CCOC(=O)C1=C(C)N=C2Sc3cc(OC(F)(F)F)ccc3N2[C@H]1c1ccccn1`, for which the growth in the assay on HCT-15 colon was 13.7%; in the assay on HT29 colon, 39.2%; with SNB-75 CNS, 63.4%; in the assay on SNB-19 CNS, 37.9%; with U251 CNS, 23.1%; in the assay on PC-3 prostate, 50.9%. Moreover, the growth with SK-MEL-5 melanoma was 38.5%; in the assay with UACC-62 melanoma, 28.3%; in the assay with LOX IMVI melanoma it was 32.9%; with SK-MEL-28 melanoma it was 42.4%; in the assay with SK-MEL-2 melanoma, 43.6%; with EKVX NSCLC it was 26.8%. Besides, the growth in the assay on SN12C renal was 47.4%; in the assay with UO-31 renal, 33.1%; with TK-10 renal, 51.1%; in the assay on ACHN renal, 32.8%; with CAKI-1 renal, 27.9%; in the assay on CCRF-CEM leukemia it was 43.3%. Also, the growth in the assay with MOLT-4 leukemia was 29.5%.
As for `CCc1cc2c(c3ccc(C(=O)CBr)cc13)CCCC2`, the growth with HCT-15 colon is 101%; in the assay with HT29 colon, 91.7%; with SNB-75 CNS, 91.5%; in the assay with SNB-19 CNS it was 108%; in the assay with U251 CNS, 95.1%; with PC-3 prostate, 96%. For the same compound, the growth in the assay with SK-MEL-5 melanoma is 106%; with UACC-62 melanoma it was 91.8%; with LOX IMVI melanoma, 93.3%; in the assay with SK-MEL-28 melanoma, 108%; with SK-MEL-2 melanoma, 96.9%; with EKVX NSCLC, 74.3%. The growth in the assay on SN12C renal was 99.7%; in the assay with UO-31 renal, 81.4%; in the assay with TK-10 renal, 91.9%; in the assay on ACHN renal, 105%; in the assay with A498 renal it was 102%; with CCRF-CEM leukemia it was 114%. Moreover, the growth in the assay on MOLT-4 leukemia is 85.8%.
Turning to `Cc1cc2c(-c3nc4ccccn4c3NC34CC5CC(CC(C5)C3)C4)c(O)c(O)cc2c(O)c1-c1c(C)cc2c(-c3nc4ccccn4c3NC34CC5CC(CC(C5)C3)C4)c(O)c(O)cc2c1O`, the growth with HCT-15 colon is 20%; with HT29 colon, 14.1%; in the assay on SNB-75 CNS it was 19.6%; with SNB-19 CNS it was 17.1%; in the assay with U251 CNS it was 6.36% (active); in the assay with PC-3 prostate it was 14.7%. Also, the growth with SK-MEL-5 melanoma is -57.7% (active); in the assay with UACC-62 melanoma, 0.552% (active); with LOX IMVI melanoma, 3.37% (active); in the assay on SK-MEL-28 melanoma, 17.3%; in the assay with SK-MEL-2 melanoma, -2.48% (active); with EKVX NSCLC, 5.97% (active). In addition, the growth in the assay on SN12C renal was 15.9%; in the assay on UO-31 renal, -2.25% (active); with TK-10 renal, 7.59% (active); with ACHN renal, 7.04% (active); with A498 renal, 10.8%; in the assay with CCRF-CEM leukemia, 16.4%. For the same compound, the growth in the assay with MOLT-4 leukemia is 8.13% (active).

These data come from PubChem BioAssay (NCI).
